# Source: article PMC10668032, “Altered binding affinity of SIX1-Q177R correlates with enhanced WNT5A and WNT pathway effector expression in Wilms tumor”
# The full ranking holds about 33,000 sequences; the median of “e-score” is about -0.05, and the highest 2% start at about 0.38. This is one part of a sample in which the highest values are shown more often than they occur.
# Target: T1, SIX1-Q177R homeodomain (human, UniProt Q15475 108-198, Q177R)
# T1 sequence: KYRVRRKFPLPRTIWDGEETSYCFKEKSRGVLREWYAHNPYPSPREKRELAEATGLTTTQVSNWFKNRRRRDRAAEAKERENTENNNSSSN
# Assay: universal protein binding microarray; Universal all-10-mer PBM (8x60K, AMADID 030236), 300 nM GST-tagged protein, Alexa Fluor 488 anti-GST; buffer, salt, pH and temperature not stated (as in Berger); high values mean tight binding
# Conditions: protein: ivt; tags: N-terminal GST; dsDNA, one strand shown
# Summary of the method: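 Homeodomains fused to GST were made by in vitro transcription/translation and measured by anti-GST western blot with a recombinant GST standard curve. At 300 nM final concentration, they were applied in duplicate to universal 'all 10-mer' protein binding microarrays (8×60K format).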
row,Sequence,binding signal [E-score]
1,CAGGTGTC,0.474 ± 0.0095
2,CTTGGGGA,0.158 ± 0.0109
3,CACTCCAG,0.225 ± 0.00445
4,GTGTTCTA,0.392 ± 0.00814
5,CACCTGCC,0.225 ± 0.0171
6,CACGTGGA,0.243
7,CCCTACCC,0.185 ± 0.00683
8,ACACTTCT,0.374 ± 0.0413
9,GGGTGCAC,0.28 ± 0.022
10,CCGGTACA,0.224 ± 0.00738
11,CACCATGC,0.297 ± 0.00858
12,CTGGAAAC,0.178 ± 0.0277
13,GCTGATAC,0.243 ± 0.0143
14,CGCCGCCG,0.208 ± 0.031
15,CACATTTC,0.186 ± 0.0176
16,CCCGCACC,0.197 ± 0.0395
17,CATACACG,0.385 ± 0.00816
18,ACCCCCGG,0.305 ± 0.0423
19,CCACACTA,0.206 ± 0.00246
20,GAGGGGTA,0.277 ± 0.00472
21,GGGTCAAC,0.223 ± 0.0249
22,TACACGGA,0.402 ± 0.00597
23,CGACCTCA,0.168 ± 0.0123

row,Sequence,binding signal [E-score]
1,ATTGTGTA,0.151 ± 0.0397
2,ACTTGCAC,0.175 ± 0.00796
3,GGTATATA,0.1906 ± 0.000509
4,CCCACCCG,0.194 ± 0.0228
5,CACCCGGG,0.327 ± 0.0154
6,ACACCTAT,0.448 ± 0.00643
7,CAAGACAC,0.4021 ± 0.00161
8,GAGTGACA,0.242 ± 0.00566
9,CCACCCCA,0.267 ± 0.0424
10,CCTGATAC,0.202 ± 0.0295
11,CACTATAC,0.261 ± 0.0244
12,ACACTTAA,0.316 ± 0.0276
13,AACCCACC,0.194 ± 0.0122
14,ACCTTCCT,0.264 ± 0.0494
15,GATACCTA,0.3275 ± 0.000891
16,CCAGCACC,0.153 ± 0.0163
17,ACAGTGTC,0.387 ± 0.00426
18,AAAACACC,0.437 ± 0.0129
19,ACACGTTA,0.297 ± 0.0383
20,CAGGGGTA,0.234 ± 0.0165
21,CACGTACG,0.167 ± 0.0161
22,CACGGGGA,0.199 ± 0.0103
23,CGAATGAC,0.198 ± 0.0214

row,Sequence,binding signal [E-score]
1,ACGTACAC,0.436 ± 0.00504
2,ACCAGAGT,0.16 ± 0.0333
3,ACTCCGGA,0.204 ± 0.0189
4,ACTGCGTG,0.29 ± 0.0171
5,CTCGGACA,0.171 ± 0.0363
6,GGTGTGCA,0.391 ± 0.0295
7,CATCCGGG,0.156 ± 0.00322
8,GAGAACAC,0.3811 ± 0.000742
9,CCCCCCGC,0.248 ± 0.0302
10,CGTGTTTA,0.346 ± 0.0127
11,ATCGGTGC,0.204 ± 0.0156
12,ACTCCGAT,0.182 ± 0.0265
13,CACTGGGG,0.287 ± 0.0142
14,CCGACACA,0.295 ± 0.0445
15,ACCCGCTC,0.227 ± 0.00437
16,ACCCTCGT,0.1905 ± 0.000806
17,AACCCCAA,0.205 ± 0.00313
18,CGATACTA,0.157 ± 0.00168
19,CGGATCAG,0.174 ± 0.00822
20,CCGTATCA,0.245 ± 0.0466
21,CGGATCAC,0.174 ± 0.0108
22,AGGTGTAC,0.4703 ± 0.00148
23,ACTCGGGC,0.161 ± 0.036

row,Sequence,binding signal [E-score]
1,TACACATA,0.209 ± 0.0376
2,CACCTTGG,0.344 ± 0.0104
3,AACACCTT,0.452 ± 0.0164
4,GTGTCTGA,0.364 ± 0.022
5,CCCCTCAC,0.203 ± 0.0371
6,AAACACCC,0.45 ± 0.00506
7,CCTACACC,0.4819 ± 0.00223
8,TACACCGA,0.4853 ± 0.00441
9,ACACCGTC,0.4594 ± 0.0011
10,CAAGGGTA,0.19 ± 0.0194
11,AAGGTGCA,0.222 ± 0.0217
12,AACGGTGC,0.184 ± 0.0227
13,ATTACACG,0.435 ± 0.0178
14,GGATCCGA,0.217 ± 0.0131
15,GGGATGTA,0.159 ± 0.0364
16,ACGGGGTA,0.233 ± 0.00738
17,ACGGTGTG,0.367 ± 0.0153
18,AGGCACCA,0.178 ± 0.0251
19,ACCCTGGA,0.168 ± 0.028
20,GATGTGTA,0.19 ± 0.00781
21,GCCGATCC,0.19 ± 0.00748
22,AGTGTACG,0.407 ± 0.00139
23,TACCCGTA,0.168 ± 0.00327

row,Sequence,binding signal [E-score]
1,AAGACGTG,0.166 ± 0.073
2,ACCGAAGT,0.167 ± 0.0104
3,GTCTCATA,0.179 ± 0.0328
4,CACTGTAC,0.194 ± 0.0212
5,CACCCCGC,0.337 ± 0.0136
6,CGTTACAC,0.424 ± 0.0188
7,CTAGGGTA,0.236 ± 0.0217
8,ACTTACAC,0.449 ± 0.0178
9,ACACGCCT,0.416 ± 0.0145
10,AAAAGTGT,0.274 ± 0.0858
11,CAACAACA,0.195 ± 0.00619
12,GGGGACAC,0.41 ± 0.0266
13,ACTTACCC,0.186 ± 0.0205
14,CTGTGCAC,0.216 ± 0.0216
15,AGGGGGAT,0.23 ± 0.0203
16,ATTGCGTG,0.183 ± 0.0294
17,CCGGGCGA,0.151 ± 0.0223
18,ACCCAGAA,0.179 ± 0.00761
19,ACTGCATA,0.2138 ± 0.00024
20,ACCGGACA,0.245 ± 0.00259
21,GAGTACCC,0.173 ± 0.00951
